A selection: hits, their analogues and other compounds. The true share with any hit is near 7.9%.
MARV entry inh = qHTS for inhibitors of binding or entry into cells for Marburg Virus. AID 540276, 2011. Potency, µM (doses to about 37.8 µM), inactives show at the highest dose activity change, negative = inhibition, hits mostly inhibitors. Marburg virus pseudotyped entry inhibition, cell reporter. hit rate 1.8% among 300,000; calls by dose curve; tested in HEK293 cells; note: potency is the fitted concentration of half-maximal effect
HCMV antiviral = qHTS Assay for inhibitors of the human cytomegalovirus (HCMV) | hit rate 4.5% among 410,000 | HFF cells, HCMV-luciferase reporter, 72 h; active compounds read low | activity change, negative = inhibition, % at 57.5 µM | AID 1259415, 2018; in the data active = activity change below about -60%; inconclusive = no clear call, values can overlap the other calls; inactive = above about -39%
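Compounds were evaluated in HFFs infected with an HCMV luciferase reporter virus (MOI 1 PFU/cell). Luciferase in lysates collected 72 h post infection served as the replication measure.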
Lassa entry inh = qHTS for Inhibitors of binding or entry into cells for Lassa Virus; Lassa virus pseudotype entry inhibition, cell reporter; Potency, µM (top dose mostly 37.9 µM), inactives show at the top dose activity change, negative = inhibition, most hits filed as inhibitors; hit rate 1.2% among 300,000; AID 540256, 2011; calls by dose curve; tested in HEK293 cells; note: potency is the fitted concentration of half-maximal effect; nearly all actives have a fitted effect of over 50% in size
FMDV antiviral = High Throughput Screening for Foot and Mouth Disease Virus Antivirals. FMDV antiviral cell-based qHTS. Potency, µM (titrated, usually from 57.9 µM), for the others: at the highest dose activity change, negative = inhibition, usual class: inhibitors. hit rate 1.2% among 410,000; calls by dose curve; tested in HEK293T cells; note: read-out not given here; potency is the fitted concentration of half-maximal effect; nearly all actives have a fitted effect of over 45% in size
HCV inhibitor = qHTS Assay for Inhibitors of Hepatitis C Virus (HCV); Huh7.5.1 HCVcc-Cre infection, luciferase reporter, 44 h; Potency, µM (series often up to 41.8 µM), for the others: at the highest dose activity change, negative = inhibition, hits mostly inhibitors; hit rate 3.4% among 340,000; AID 651820, 2012; active = well fitted inhibition curve with a large enough effect; inconclusive = small, poorly fitted or top-dose-only effect, or another doubt; inactive = no such curve, though single readings can be large or run the other way; note: potency is the fitted concentration of half-maximal effect
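Antiviral activity was scored by luciferase reporter output from cells infected with HCVcc-Cre (~0.5 moi) in presence of compound, 44 h infection period, cells seeded 1,000/well 4 h prior.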
* = called active by the depositor; ? = inconclusive; nt = not tested or not shown; + = active, no number; [ ] = dose if it differs, or a comment. % is set by controls: 0 for no effect and ±100 for the full control effect.

SMILES	MARV entry inh	HCMV antiviral	Lassa entry inh	FMDV antiviral	HCV inhibitor
CCCN1CCN(CCCNC(=O)c2ccc3c(c2)sc2nc(-c4ccc(C)cc4)cn23)CC1	nt	nt	3%[46.1 µM]	5%	nt
Cc1ccc(CNc2nc(-c3ccco3)nn2S(C)(=O)=O)cc1	?	111	26%[46.1 µM]	32%	nt
C=CCOC(=O)NC(CC(=Nc1ccc(OC)cc1)C(=O)OC)c1ccccc1 (stereo unspecified)	5%[14.2 µM]	nt	nt	nt	nt
CN(Cc1ccccc1)C(=O)C(=O)c1c[nH]c2ccccc12	nt	-70*	nt	52%	nt
Cc1c(C(=O)N2CCOCC2)oc2c1-c1nn(CC(=O)NCc3ccccc3)cc1CC2	nt	-2	-13%[46.1 µM]	-14%	nt
Cc1ccc(-c2nc3ccccc3c(=O)n2-c2cc(C)ccn2)cc1	21%	-24	-45%[14.3 µM]	24%	nt
COc1ccccc1C(CNC(=S)NCc1ccccc1)N1CCCC1 (stereo unspecified)	5.6µM*	-72*	0%[46.1 µM]	-5%	-19%
COC(=O)c1c(-c2ccc(Br)cc2)csc1NC(=O)Cc1ccc(OC)c(OC)c1	-20%	?	2%	?	?
CCC(C)NS(=O)(=O)c1ccc(S(=O)(=O)N2CC=C(c3ccc(F)cc3)CC2)cc1 (stereo unspecified)	?	-73*	-6%	?	?
N[C@@]1(C(=O)O)CN[C@@H](C(=O)O)C1	nt	nt	nt	-9%	nt
Clc1ccc2c(SCC3CO3)c3ccccc3nc2c1 (stereo unspecified)	?	-37	20µM*	?	?
c1ccc(CCNc2ncnc3scc(C4COc5ccccc5O4)c23)cc1 (stereo unspecified)	-9%	-84*	-27%	28µM*	13µM*
C[C@]12CCC3C(CC[C@H]4CCCC[C@]34C)C1CC[C@@]2(O)CNCCO (stereo partly specified)	1%	-1	?	-17%	10µM*
COc1ccc(CC(=O)NCC(c2cccs2)S(=O)(=O)c2ccc(C)cc2)cc1 (stereo unspecified)	nt	14	-27%[46.1 µM]	-11%	nt
CN(C)c1ccc(CNC2CC(C)(C)NC(C)(C)C2)cc1	?	20	12µM*	11%	?
CCOc1ccccc1CN1CCNC(=O)C1CC(=O)NCc1nccn1CC (stereo unspecified)	8%	-67*	9%	-16%	-14%
c1ccc(-c2cn3c(n2)-c2ccccc2C3)cc1	?	14	4.5µM*	-70%	11%
CCCN(CCC)C(=O)CCSCCC(=O)N(CCC)CCC	-13%	-102*	-1%	-7%	3%
O=C(NCC(c1ccco1)N1CCc2ccccc21)c1cccc([N+](=O)[O-])c1 (stereo unspecified)	?	-4	5.6µM*	-27%	-22%
CCOc1ccc(NC(=O)C2CCCN(c3nn4cc(-c5ccc(OC)cc5)nc4s3)C2)cc1 (stereo unspecified)	nt	+	7%[46.1 µM]	0%	nt
CCOC(=O)c1cn2nc(N3CCCC3)ccc2n1	3.5µM*	0	1.4µM*	-69%	-2%
N#CC(C#N)=NNc1ccc([N+](=O)[O-])cc1	?	-91*	?	-21%	11µM*
CCOC(=O)c1cc2c(=O)n3ccccc3nc2n(CC2CCCO2)c1=NC(=O)c1cccc(C)c1 (stereo unspecified)	0%[46.1 µM]	-4	?	11%	nt
CC(C)CCNC(=O)C(=O)Nc1cc2c3c(c1)CC(=O)N3CCC2	nt	3	nt	18%	-4%
Cn1ncc2c(Nc3cc(C(F)(F)F)ccc3Cl)ncnc21	nt	47	?	-25%	nt
SMILES	MARV entry inh	HCMV antiviral	Lassa entry inh	FMDV antiviral	HCV inhibitor
S=C(Nc1ccccc1)Nc1cccc(Cl)c1Cl	nt	-28	nt	22%	8%
COC(=O)c1cc(NC(=O)c2cc(-c3ccc(OC)cc3)oc2C(F)(F)F)ccc1N1CCOCC1	nt	-25	nt	-25%	7.1µM*
CC(C)n1c(O)c(C2c3cc(Cl)ccc3Oc3[nH]c(=O)n(C(C)C)c(=O)c32)c(=O)[nH]c1=O (stereo unspecified)	?	nt	?	3.5µM*	5µM*
COc1cccc(-c2nc(-c3ccccn3)no2)c1	2.3µM*	-61*	1.5µM*	20µM*	?
COCCCNC(=O)Cc1c(C)c2c(cc(C)c3c(C(C)(C)C)coc32)oc1=O	nt	-34	nt	-16%	11µM*
ClCc1cc2ccccc2nc1Cl	-6%[46.1 µM]	67	-16%	28µM*	?
Cc1ccsc1CN(C)CC(=O)Nc1ccc([N+](=O)[O-])cc1Cl	10µM*	?	?	-14%	13µM*
CCOC(=O)c1ccc(N2CCN(c3cccc(Cl)c3)CC2)c(NC(=O)Nc2ccc(OC)cc2OC)c1	nt	42	?	-27%	nt
C/C(=C\C[Si](C)(C)C)CCC=O	-25%[14.2 µM]	nt	nt	nt	nt
CCOC(=O)c1ccc(NC(=S)N(CCN2CCCCCC2)Cc2cccs2)cc1	8.9µM*	?	?	21%	?
COc1cc(OC)c(NC(=O)N2CCC(CN3CCCC3)CC2)cc1Cl	nt	-13	26%[46.1 µM]	-10%	nt
COc1cc(-c2nnc(SCCOc3ccc(Cl)cc3C)o2)cc(OC)c1OC	?	20	-3%[46.1 µM]	-6%	nt
CCCCN(C)CCNC(=O)c1ccc(Cn2c(=S)[nH]c3ccc(Br)cc3c2=O)cc1	?	15	7%	43%	11µM*
COc1ccc(NC(=O)c2cccc(Cn3cc(Br)c([N+](=O)[O-])n3)c2)c(C)c1	nt	-18	nt	-13%	10µM*
COc1ccc(-c2nc(SCC(=O)NCCCc3ccccc3)n[nH]2)cc1	nt	-67*	?	-10%	nt
COc1cc2nc(SCC(=O)Nc3cccc(C)c3)n3nc(CCn4c(C)nc5ccccc54)nc3c2cc1OC	7%[46.1 µM]	-10	10%[46.1 µM]	-9%	nt
O=C1COc2cc(S(=O)(=O)CCC(=O)N3CCN(c4cccc(Cl)c4)CC3)c(Cl)cc2N1	nt	?	-7%[46.1 µM]	?	nt
CC1(C)COC(/C=C/c2ccc([N+](=O)[O-])cc2)=N1	?	-101*	?	0%	?
COc1ccc(C=CC(=O)c2ccc(OC)c(OC)c2)cc1O	nt	47	nt	-13%	nt
COc1ccc(Nc2cc3[nH]c(-c4cccc(C(F)(F)F)c4)cc3cn2)cc1OC	nt	-20	nt	nt	nt
COc1ccc2cnoc(=O)c2c1OC	nt	nt	nt	-3%	nt
COc1cc(C2c3cc4c(cc3C(OC3OC5COC(c6cccs6)OC5C(O)C3O)C3COC(=O)C23)OCO4)cc(OC)c1O (stereo unspecified)	nt	-99*	nt	-18%	-31%
CCCCc1ccc(NC(=O)c2cc(-c3ccc(C)c(F)c3)on2)cc1	5%[46.1 µM]	3	-2%[46.1 µM]	4%	nt
COc1cc2c(cc1NS(=O)(=O)c1cccc(C#N)c1)n(C)c(=O)n2C	nt	10	5%[46.1 µM]	-15%	nt

Screens deposited in PubChem by National Center for Advancing Translational Sciences (NCATS).
